Drawing on PubChem BioAssay AID2069 (Sanford-Burnham Center for Chemical Genomics, 2009), this text covers inhibition for 23 compounds.

About 210 (18%) of roughly 1,200 compounds were called active. Cut-off read from the data, not from the text of the source: active = inhibition above about 30%; inactive = the rest. These entries were drawn from the full list.

A short description of the experiment: HTRF signal interference by compounds, confirmation, artefact control for SUMOylation inhibitor project, biochemical, uHTS (AID 2069). The following applies: HTRF interference counterscreen, fluorescence, at 35 µM, stronger effect = higher value.
Regarding `Cc1ccc(Nc2nc(=O)c3cc([N+](=O)[O-])ccc3s2)cc1`, the inhibition is 5.9% (inactive). To `CC(=O)c1ccc(NC(=S)Nc2cccc3ccccc23)cc1` belongs 14.1% (inactive); to `O=c1cc(-c2ccc(F)cc2)[nH][nH]1`, -7.15% (inactive); to `COC1=C(Nc2ccccc2)C(=O)c2ccccc2C1=O`, -14.2% (inactive). With `COc1ccc(C(=O)N2CCC(O)(c3ccc(F)cc3)CC2)cc1OC`, the inhibition was 39% (active). For the compound `Cn1c(C(=O)N2COCC2(C)C)cc2c(=O)n3ccccc3nc21`, the inhibition was 55.8% (active).

On to `Cc1[nH]n(-c2ccccc2)c(=O)c1C(c1cccc([N+](=O)[O-])c1)c1c(C)[nH]n(-c2ccccc2)c1=O`, for which the inhibition is -11.2% (inactive). Under `CC1=NN(c2ccc(Cl)cc2)C(=O)C1C(c1ccccc1O)c1c(C)[nH]n(-c2ccc(Cl)cc2)c1=O` (stereo not drawn) stands -12.7% (inactive). In the case of `C[n+]1cccc2ccc3c(c21)OC(N)=C(C#N)C3c1ccccc1` (stereo not drawn), the inhibition is -12.1% (inactive). `Cc1ccccc1Nc1cc2ccccc2c(=O)[nH]1`: the inhibition is 25.8% (inactive). As to `S=C(Nc1cccc(Cl)c1)Nc1ccc2cn[nH]c2c1`, the inhibition was 2.35% (inactive).

For `O=C(Nc1ccc(N2C(=O)C3C4C=CC(C4)C3C2=O)cc1)Nc1cccnc1` (stereo not drawn), the inhibition was 16.1% (inactive). Under `COc1ccc(Cc2n[nH]c(=S)n2NC(=O)Nc2ccc(Cl)c(Cl)c2)cc1` stands 54.1% (active). Under `Cc1cc(/C=C2\SC(=S)NC2=O)c(C)[nH]1` stands 3.5% (inactive). With `Cc1ccc(S(=O)(=O)NNC(=S)Nc2c(Cl)cccc2Cl)cc1`, the inhibition is -4.65% (inactive). With `CCOc1cc(CNc2cccc3ccccc23)cc(Br)c1OCC(=O)NC(C)(C)C`, the inhibition was 12.7% (inactive). `O=c1oc2cc(O)ccc2cc1-c1ccc(F)cc1`: the inhibition was 45.8% (active). Under `Cc1ccoc1C(=O)NCCCNC(=O)c1occc1C` stands 0.95% (inactive); under `CC1=NN(c2ccccc2)C(=O)/C1=C/c1cccs1`, -3.6% (inactive); under `Cc1cc(/C=N/n2c(COc3ccccc3C)nc3ccccc3c2=O)c(O)c([N+](=O)[O-])c1`, -15.5% (inactive). Under `Nc1ccc2c(c1)C/C(=C/c1ccco1)C2=O` stands 62.9% (active); under `COc1ccc(CC2=C(O)c3ccccc3C(=O)C2=O)cc1`, -7.05% (inactive); under `CCOc1ccc(C(Nc2cccnc2)c2cc(Cl)c3cccnc3c2O)cc1` (stereo not drawn), 14.3% (inactive).
